Reference: PubChem BioAssay (EPA / NIEHS)
Activity calls are given as the source filed them. The calls were made as follows: active = hit-call score of the fitted dose curve at least 0.9, where 1 is the maximum; inactive = score below 0.9.

What was measured:
[1] = ATG_E_Box_CIS: Attagene CIS-FACTORIAL HepG2 Assay for human Enhancer Box (E-box) (AID 2282936); details: HepG2 E-box cis-reporter transcription, actives raise or lower the signal
In short: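 Transiently transfected HepG2, endogenous TF-driven reporters, 24 h dosing. Readout: RT-PCR plus capillary electrophoresis of fluorescent reporter fragments. Gain or loss of signal fitted bidirectionally against DMSO baseline.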

[2] = ATG_M_61_CIS: Attagene CIS-FACTORIAL HepG2 Assay for M61 Transcription Factor (Internal Marker) (AID 2282937); details: HepG2 Attagene CIS-FACTORIAL M61 internal marker reporter; actives raise or lower the signal
In short: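 Endogenous transcription factor activity in HepG2 is read through transiently transfected cis-element reporter units. After 24 h dosing, RNA undergoes reverse transcription, PCR and primer extension with 6-FAM before capillary electrophoresis; DMSO-referenced bidirectional fit.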

[3] = ATG_M_19_CIS: Attagene CIS-FACTORIAL HepG2 Assay for M19 Transcription Factor (Internal Marker) (AID 2282939); details: HepG2 Attagene CIS-FACTORIAL M19 internal marker reporter; actives raise or lower the signal
In short: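 HepG2 cells transiently transfected with cis-regulated multiple reporter transcription units were dosed for 24 h; reporter mRNA was quantified by RT-PCR, 6-FAM primer-extension labelling, HpaI digestion and capillary electrophoresis, with bidirectional fitting against DMSO baseline.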

[4] = ATG_ERE_CIS: Attagene CIS-FACTORIAL HepG2 Assay for Estrogen Response Element (ERE) (AID 2282940); details: HepG2 ERE cis-reporter, Attagene RNA transcript; actives raise or lower the signal
In short: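 HepG2 cells transiently transfected with cis-promoter-driven multiplexed reporter transcription units report endogenous TF activity. After 24 h compound exposure, reporter mRNA is quantified by RT-PCR with capillary electrophoresis fluorescence; bidirectional fitting versus DMSO baseline.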

[5] = ATG_Ets_CIS: Attagene CIS-FACTORIAL HepG2 Assay for human Erythroblast Transformation Specific (ETS) (AID 2282941); details: HepG2 ETS cis-reporter transcription, actives raise or lower the signal
In short: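 RT-PCR/capillary electrophoresis fluorescence read-out of reporter mRNA; HepG2 transient multi-reporter transfection; 24 h compound exposure; gain or loss of signal fitted bidirectionally relative to DMSO.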

[6] = molecular target: Hepatocyte nuclear factor 3-beta (Homo sapiens) (UniProt Q9Y261); assay: ATG_FoxA2_CIS: Attagene CIS-FACTORIAL HepG2 Assay for human Forkhead box A2 (FOXA2) (AID 2282942); details: HepG2 cis-reporter transcription factor activity, 24 h; actives raise or lower the signal
In short: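 Reporter transcript induction is measured by fluorescence after capillary electrophoresis of RT-PCR products from HepG2 cells exposed 24 h. Cis-regulated reporter units report endogenous factor activity; curves fitted both directions against DMSO.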

[7] = ATG_FoxO_CIS: Attagene CIS-FACTORIAL HepG2 Assay for human Forkhead box O (FoxO) (AID 2282943); details: HepG2 Attagene cis-reporter, FoxO element, mRNA; actives raise or lower the signal
In short: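 HepG2 cells transiently transfected with cis-element-driven reporter units report endogenous FoxO activity. After 24 h chemical exposure, reporter mRNA quantified by RT-PCR, fluorescent labeling, HpaI digestion and capillary electrophoresis; bidirectional fit versus DMSO.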

[8] = ATG_GATA_CIS: Attagene CIS-FACTORIAL HepG2 Assay for human GATA Binding Protein (AID 2282944); details: HepG2 GATA cis-element reporter, Attagene multiplex mRNA; actives raise or lower the signal
In short: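 HepG2 cells transiently transfected with multiplexed cis-element reporter units reflecting endogenous transcription factor activity; reporter mRNA measured after 24 h dosing by RT-PCR, 6-FAM labeling, HpaI digestion and capillary electrophoresis. Bidirectional fitting versus DMSO baseline.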

[9] = ATG_GLI_CIS: Attagene CIS-FACTORIAL HepG2 Assay for human Zinc Finger Protein GLI1 (AID 2282945); details: HepG2, Attagene cis-factorial reporter mRNA, GLI element; actives raise or lower the signal
In short: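 Transiently transfected HepG2 cells report endogenous transcription factor activity via cis-element-driven reporter units. After 24 h compound exposure, reporter mRNA was measured by RT-PCR with capillary electrophoresis; bidirectional fitting against DMSO baseline.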

[10] = ATG_EGR_CIS: Attagene CIS-FACTORIAL HepG2 Assay for human Early Growth Response 1 (EGR1) (AID 2282938); details: HepG2 Attagene CIS-FACTORIAL EGR reporter mRNA; actives raise or lower the signal
In short: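 Activity is taken as induction or loss of reporter mRNA versus DMSO, fitted bidirectionally. Transcripts from cis-regulated reporter units in transiently transfected HepG2 were measured after 24 h by RT-PCR with capillary electrophoresis.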

Measured: AC50

Hepatocyte nuclear factor 3-beta (Homo sapiens), sequence (Q9Y261 whole entry, looked up): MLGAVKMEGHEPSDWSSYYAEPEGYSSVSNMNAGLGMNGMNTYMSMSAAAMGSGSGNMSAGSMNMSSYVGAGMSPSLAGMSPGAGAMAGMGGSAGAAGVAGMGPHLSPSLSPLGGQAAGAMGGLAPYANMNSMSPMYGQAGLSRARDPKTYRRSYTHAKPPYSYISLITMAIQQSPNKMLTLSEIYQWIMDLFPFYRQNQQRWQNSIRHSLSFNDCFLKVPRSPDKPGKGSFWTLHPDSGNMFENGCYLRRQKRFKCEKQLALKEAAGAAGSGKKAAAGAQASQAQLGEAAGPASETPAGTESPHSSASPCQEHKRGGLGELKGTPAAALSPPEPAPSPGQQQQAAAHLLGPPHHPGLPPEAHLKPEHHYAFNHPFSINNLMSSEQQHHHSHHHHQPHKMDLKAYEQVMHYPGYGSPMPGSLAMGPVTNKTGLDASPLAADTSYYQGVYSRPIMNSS

FC(F)=C(F)OC(F)(F)C(F)(F)C(F)(F)F
not listed: [10]
inactive: all other assays above

OCCc1ccncc1
not listed: [4] | [6] | [10]
inactive: all other assays above

C#CC1(O)CC[C@H]2[C@@H]3CCC4=CCCC[C@@H]4[C@H]3CC[C@@]21C (some centres undefined)
active: [3] 55.9 µM | [4] 0.0188 µM | [5] 62.5 µM
not listed: [10]
inactive: all other assays above

C=CCOCC(O)CCl (centres undefined)
not listed: [4] | [6] | [8]
inactive: all other assays above

O=c1c2ccccc2oc2ccccc12
not listed: [4] | [6]
inactive: all other assays above

C1=CCCC1
not listed: [10]
inactive: all other assays above

CC(=O)C=CC1C(C)=CCC(C)C1(C)C (centres undefined)
not listed: [10]
inactive: all other assays above

CC(C)CCCCCOC(=O)CCS
not listed: [10]
inactive: all other assays above

C(=CC=Nc1ccccc1)C=CNc1ccccc1
not listed: [9] | [10]
inactive: all other assays above

CCCCCCC(O)CO (centres undefined)
not listed: [8] | [10]
inactive: all other assays above

c1ccc(CNCc2ccccc2)cc1
not listed: [10]
inactive: all other assays above

Nc1ccc(N=Nc2ccccc2)c(N)n1
active: [1] 70.9 µM
not listed: [8] | [10]
inactive: all other assays above

C=C1[C@H]2CC[C@@H]3[C@H]2C(C)(C)CCC[C@]13C
not listed: [4] | [10]
inactive: all other assays above

O=C1CCCN1CCO
not listed: [9] | [10]
inactive: all other assays above

O=C(C=Cc1ccccc1)OCc1ccccc1
not listed: [8] | [10]
inactive: all other assays above

CCN(CCC#N)c1ccc(N=Nc2c(Cl)cc([N+](=O)[O-])cc2Cl)cc1
not listed: [8] | [10]
inactive: all other assays above

Cc1ccc2c(c1)C(=O)c1ccccc1C2=O
active: [4] 12.2 µM
not listed: [10]
inactive: all other assays above

CC1(C)O[C@@H]2C[C@H]3[C@@H]4C[C@H](F)C5=CC(=O)C=C[C@]5(C)[C@@]4(F)[C@@H](O)C[C@]3(C)[C@]2(C(=O)CO)O1
not listed: [4] | [8]
inactive: all other assays above

NC(=O)C1CO1 (centres undefined)
not listed: [8] | [10]
inactive: all other assays above

SCCc1cnccn1
not listed: [10]
inactive: all other assays above

CCCCCCCCCCOC(C)=O
active: [4] 8.88 µM
not listed: [10]
inactive: all other assays above

CCOC(=O)CC
not listed: [10]
inactive: all other assays above

CC1=CC[C@H]2C[C@@H]1C2(C)C
not listed: [10]
inactive: all other assays above

CCCCCCCCCCOS(=O)(=O)O
not listed: [4] | [6] | [10]
inactive: all other assays above

CCc1ccc2c(c1)C(=O)c1ccccc1C2=O
not listed: [10]
inactive: all other assays above
